Giardia killer: Giardia lamblia killing; activity change, % at 7.66 µM, hits read low; hit rate 0.15% among 340,000; Giardia lamblia trophozoite viability; in the data active = activity change below about -80%; inconclusive = between about -30% and that limit;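 note: parasites exposed to compound for two days anaerobically before the ATP read; % is set by controls: 0 for no effect and ±100 for the full control effect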
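Media and compound were dispensed first, then trophozoites at 100 cells/well; plates sat 48 hrs at 37 deg C without oxygen before ATP luminescence reagent was added and read after 15-30 min at room temperature.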
ASM inhibitor: blocks human secretory acid sphingomyelinase; P17405; placental ASM, HMU-PC fluorogenic substrate, 60 min; Potency, µM (doses to about 57.5 µM), for the others: at the top dose activity change, negative = inhibition, most hits filed as inhibitors; hit rate 0.006% among 340,000; AID 504937; note: potency is the fitted concentration of half-maximal effect
Target sequence (P17405 47-631 limits assumed): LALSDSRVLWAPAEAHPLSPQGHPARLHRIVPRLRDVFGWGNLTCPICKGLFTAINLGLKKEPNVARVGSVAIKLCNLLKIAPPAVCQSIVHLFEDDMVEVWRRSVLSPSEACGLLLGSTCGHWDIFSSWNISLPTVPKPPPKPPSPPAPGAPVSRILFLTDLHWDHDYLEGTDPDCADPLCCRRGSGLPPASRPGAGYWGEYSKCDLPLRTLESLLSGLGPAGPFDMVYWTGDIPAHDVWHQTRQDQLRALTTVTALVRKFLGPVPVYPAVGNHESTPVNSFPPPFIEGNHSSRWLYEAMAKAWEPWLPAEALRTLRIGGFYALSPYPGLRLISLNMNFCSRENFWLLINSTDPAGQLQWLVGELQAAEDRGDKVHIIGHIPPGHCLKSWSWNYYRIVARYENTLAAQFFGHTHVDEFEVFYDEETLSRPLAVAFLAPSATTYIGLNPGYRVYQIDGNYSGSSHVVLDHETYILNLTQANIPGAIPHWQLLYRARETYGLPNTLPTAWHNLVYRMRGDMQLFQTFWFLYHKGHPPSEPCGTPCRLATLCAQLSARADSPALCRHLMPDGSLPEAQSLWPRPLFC
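Fluorogenic HMU-PC substrate (9 uM final) is turned over by placental ASM in 60 min at 37 C after a 10 min compound preincubation. Reaction ended by alkaline stop (pH 10), with fluorescence read at 386/447 nm.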
KB-V1 MDR tox: kills drug-selected multidrug resistant KB-V1 cells | KB-V1 MDR cells viability, CellTiter-Glo, 72 h | hit rate 3.4% among 400,000 | Potency, µM (titrated, usually from 46.1 µM), actives largely listed as cytotoxic | AID 1347076; note: potency is the fitted concentration of half-maximal effect; % is set by controls: 0 for no effect and ±100 for the full control effect; nearly all actives have a fitted effect of over 60% in size
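Drug-selected KB-V1 cells, grown in DMEM lacking phenol red with 10% FBS, receive compound titrations; after three days at 37 degrees C, surviving cell ATP is quantified by CellTiter-Glo luminescence and responses normalized and curve-fitted.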
KB-3-1 tox: KB-3-1 parental cell cytotoxicity. AID 1347075. hit rate 1.4% among 400,000. KB-3-1 viability, CellTiter-Glo ATP luminescence, 72 h. Potency, µM (highest dose often 46.1 µM), actives largely listed as cytotoxic; note: potency is the fitted concentration of half-maximal effect; % is set by controls: 0 for no effect and ±100 for the full control effect; nearly all actives have a fitted effect of over 60% in size
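Cytotoxicity measured as CellTiter-Glo luminescence after 72 h at 37 C. Compound titrations were pinned onto drug-naive KB-3-1 parental adenocarcinoma cells grown in DMEM with 10% FBS, and normalized data fitted to concentration-response curves.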
MCF10A rerep: inducers of DNA re-replication in MCF 10A breast cells | MCF 10A DNA re-replication, Hoechst nuclear intensity, 48 h | Potency, µM (top dose mostly 46.1 µM), for the others: at the top dose activity, positive = re-replication, actives largely listed as activators | hit rate 2.9% among 350,000; note: potency is the fitted concentration of half-maximal effect; % of control where 0% means no effect; nearly all actives have a fitted effect of over 50% in size
SW480 rereplic: inducers of DNA re-replication in SW480 colon cancer cells; SW480 DNA re-replication, Hoechst DNA content imaging, 48 h; Potency, µM (series often up to 46.1 µM), inactives show top-dose re-replication activation, most hits filed as activators; hit rate 1.8% among 340,000; note: potency is the fitted concentration of half-maximal effect; % of control where 0% means no effect; nearly all actives have a fitted effect of over 55% in size
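Hoechst fluorescence of nuclei (405 nm excitation, 500-530 nm emission) measured by plate-scanning imager after 48 hr compound exposure at 37 C; re-replication scored as increased number of nuclei with elevated intensity.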
* = called active by the depositor; i = inactive; ? = inconclusive; nt = not tested or not shown. Sampled rows, rich in hits. Any-hit rate of the full collection: about 6.9%. Unless noted, calls come from the whole dose curve; as a rule, active = well fitted curve in the direction sought with a large enough effect; inconclusive = small, poorly fitted or top-dose-only effect, or another doubt; inactive = no such curve, though single readings can be large; an effect the other way counts as inactive or inconclusive.

SMILES	Giardia killer	ASM inhibitor	KB-V1 MDR tox	KB-3-1 tox	MCF10A rerep	SW480 rereplic
Cc1ccc(/C=N/NC(=O)c2c(C)nc3ccc(Br)cn23)cc1	32	2%	1.3µM*	1.5µM*	?	1.5µM*
Cn1c(=O)c(C(=O)NNC(=O)c2ccc(Br)cc2)c(O)c2ccccc21	7	-19%	?	26µM*	23µM*	21%
Cc1cc(/C=C(\C#N)C(=O)Nc2ccccc2)c(C)n1-c1ccc(F)cc1	nt	nt	i	i	nt	nt
COc1ccc(CNC(=O)c2cc3cccc4c3n2CC(C)S4)cc1OC (configuration not stated)	nt	nt	i	i	nt	nt
Cc1cccc(NC(=O)C2CCCN(S(=O)(=O)c3cccs3)C2)c1C (configuration not stated)	-5	1%	i	i	8%	-2%
Nc1c(C(=O)N2CCCC2)sc2nc3c(cc12)CCCCCC3	11	274%	?	i	15µM*	6%
CCCN1CCN(C(=S)Nc2ccccc2C(F)(F)F)CC1	7	3%	3.3µM*	21µM*	24%	-1%
C=CCN1C(=O)C(C)(C)N(C(C)=O)c2ccccc21	6	2%	i	i	?	?
Cc1ccc(NNC(=O)C(O)(c2cccc(C(F)(F)F)c2)c2cccc(C(F)(F)F)c2)cc1	-10	-23%	?	16µM*	12µM*	?
CNC(=S)N1N=C(c2ccc(C)cc2)CC1c1cc(OC)ccc1OC (configuration not stated)	-1	-5%	?	12µM*	?	?
O=C(Nc1ccc(Cl)c(Cl)c1)Nc1ccc(N2CCCC2)c(S(=O)(=O)Nc2ccccc2Cl)c1	24	-5%	23µM*	5.2µM*	?	?
CCCCn1nc(NC(=O)c2cccs2)c2cc3cc(OC)ccc3nc21	0	255%	?	i	?	12µM*
COc1ccc(OC)c(CCNC(=O)c2c(C)nn(-c3ccc(F)cc3)c2-n2cccc2)c1	nt	nt	12µM*	?	nt	nt
Cc1cc(C)c(OCC(=O)Nc2cccc(NC(=O)c3ccco3)c2)c(Br)c1	11	-13%	21µM*	i	1%	1%
Oc1cccc2ccc(/C=C/c3c(F)cccc3Cl)nc12	-2	-1%	i	?	27%	18µM*
CCCCCCCCCC[n+]1ccc(/C=C/c2c(C)[nH]c3ccccc23)cc1	nt	nt	?	1.3µM*	nt	nt
CCc1nn(CC(=O)N2CCCCC2)c(=O)c2cc3occc3n12	nt	nt	i	i	nt	nt
COc1ccc(C(CCNCc2ccc(N(C)C)cc2)C(C)C)cc1 (configuration not stated)	-1	-2%	16µM*	i	?	?
CC(=O)c1c(C)[nH]c(C(=O)Nc2cccc(C(F)(F)F)c2)c1C	21	-8%	13µM*	?	4%	9%
CCCCC(=O)Nc1cccc(NC(=O)c2ccc(Br)o2)c1	-6	8%	12µM*	i	-1%	1%
CC(C)(C)c1ccc(-c2nc(N)nc(N)n2)cc1	-20	-2%	i	i	1%	-5%
C(=N\Nc1nc(N2CCCCC2)nc(N2CCCCC2)n1)/c1c[nH]c2ccccc12	-9	?	i	i	12%	4%
COc1cc(C)ccc1OCCOCCOc1ccccc1[N+](=O)[O-]	?	-1%	i	i	4%	1%
Oc1ccc(N=Nc2ccccc2)o1	16	2%	i	i	?	?
Cc1ccc(C)c(NC(=O)c2cc(=O)c3ccccc3o2)c1	11	-1%	15µM*	i	?	0%
Cc1cccc(C(=O)Nc2nc3nc(-c4ccccc4)cc(=O)n3[nH]2)c1	nt	nt	i	i	nt	nt
